Reference: the supplement of paper PMC10127200

Tested on: 786-O
Assay: Euclidean distance of Cell Painting phenotypic profile (signed KS, 77 features) to DMSO centroid (dimensionless distance); 5 or 10 uM (library dependent); higher = stronger phenotypic change vs DMSO (phenoactivity)
Conditions: 48 h
Summary of the method: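 Harmony extracted 77 features from 20X confocal images (9 fields/well) of stained cells, scoring each as a signed Kolmogorov-Smirnov statistic against same-plate vehicle wells. The cells, five cancer lines and a healthy fibroblast line, had received library compounds for 48 h at 10 or 5 uM depending on library, with 0.1% DMSO final. Phenoactivity is the Euclidean distance from each plate-position-corrected, correlation-weighted, top-dose replicate-averaged profile to the median vehicle profile.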

Compound | Euclidean distance
CCC(C)n1ncn(-c2ccc(N3CCN(c4ccc(OCC5COC(Cn6cncn6)(c6ccc(Cl)cc6Cl)O5)cc4)CC3)cc2)c1=O (stereo unspecified) [Itraconazole] | 4.09
CC(O)Cn1cnc2c1c(=O)n(C)c(=O)n2C (stereo unspecified) [Proxyphylline] | 1.48
C=C1CC[C@H](O)C/C1=C/C=C1\CCC[C@]2(C)[C@@H]([C@H](C)CCCC(C)(C)O)CC[C@@H]12 [Calcifediol] | 1.61
CC(C)C[C@H](NC(=O)CNC(=O)[C@H](Cc1ccc(O)cc1)NC(=O)[C@H](CO)NC(=O)[C@H](Cc1c[nH]c2ccccc12)NC(=O)[C@H](Cc1cnc[nH]1)NC(=O)[C@@H]1CCC(=O)N1)C(=O)N[C@@H](CCCNC(=N)N)C(=O)N1CCC[C@H]1C(=O)NCC(N)=O [Gonadorelin Acetate] | 1.59
COc1ccccc1N1CCN(CC(O)COc2cccc3ccccc23)CC1 (stereo unspecified) [Naftopidil] | 1.4
C=C1C(=O)O[C@H]2[C@H]1CC/C(C)=C/CC[C@@]1(C)O[C@@H]21 [(-)-Parthenolide] | 3.29
OCCN1C[C@H](O)[C@@H](O)[C@H](O)[C@H]1CO [Miglitol] | 1.4
COc1ccc2cc([C@H](C)C(=O)O)ccc2c1 [Naproxen Sodium] | 1.02
CCCCCCOC(=O)NC(=N)c1ccc(NCc2nc3cc(C(=O)N(CCC(=O)OCC)c4ccccn4)ccc3n2C)cc1 [Dabigatran Etexilate] | 1.9
CN1CCC(=C2c3ccccc3CCc3cccnc32)CC1 [Azatadine dimaleate] | 1.51
COc1cc(Nc2ncc(F)c(Nc3ccc4c(n3)N(COP(=O)(O)O)C(=O)C(C)(C)O4)n2)cc(OC)c1OC [R788 (Fostamatinib) Disodium] | 1.37
